# Measurements reported in PubChem BioAssay AID624459 (National Center for Advancing Translational Sciences (NCATS), 2012).
# Active and inactive are the calls of the source. How the calls were made is not given here.
# Test: HTS Assay for Allosteric Antagonists of the Human D2 Dopamine Receptor: Hit Validation in Parental Cell Line
smiles,measurement,value
NCCc1ccc(O)c(O)c1,outcome,inactive
